Laboratory results taken from PubChem BioAssay.
Several values for one entry are separate records, joined by “and”; a condition that tells them apart may be missing. Equal entries are not always repeated. Inconclusive results are not listed. Activity calls are given as the source filed them. Rule as the data show it, unless noted: active = inhibition above about 80%; inactive = the rest.

Assays:
[1] = P. berghei load reduction in hepatocytes – cell-based, HepG2, luciferase luminescence, HepG2 viability, primary screen (AID 624349; in the data active = parasite load remaining mostly below about 12%, no sharp cut-off; inactive = mostly above about 10%;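 also: 100% = mean of DMSO negative control wells on the same plate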); conditions: P. berghei liver stage in HepG2, luciferase luminescence, concentration not given here; parasite load remaining: stronger effect = lower value; viability: measured here: HepG2 viability without parasites
[2] = viability loss in pontine glioma line – cell-based, SU-DIPG-IV, MIPE4.0, CellTiter-Glo, qHTS, dose response (AID 1347063; cut-off not given, nearly all actives have AC50 up to about 30 µM;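 also: compound exposure lasted 48 hours before the viability readout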); conditions: CellTiter-Glo ATP luminescence
[3] = growth inhibition, single agents and combos, LFS_MB_1R, cell-based, cisplatin or BGB combos, synergistic combos for chromothripsis tumors (AID 1671452); conditions: LFS_MB_1R medulloblastoma cells, stronger effect = higher value;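 also: cells exposed for 96 hours before readout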
[4] = growth inhibition, single agents and combos, CRL2098, cell-based, BGB or cisplatin IC20 combos, synergistic combos for chromothripsis tumors (AID 1671454); conditions: CRL2098 osteosarcoma cells, drug combinations, stronger effect = higher value;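 also: cells exposed for 96 h before readout; 0% = vehicle DMSO and 100% = killing by high DMSO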
[5] = growth inhibition, single agents and combos, HD-MB03, cell-based, BGB or cisplatin IC20 combos, synergistic combos for chromothripsis tumors (AID 1671455; in the data active = inhibition above about 83%;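 also: 0% = vehicle DMSO and 100% = high DMSO as cytotoxic control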); conditions: HD-MB03 medulloblastoma cells, stronger effect = higher value
[6] = growth inhibition, single agents and combos, UWB1.289, cell-based, BGB or cisplatin combos, synergistic combos for chromothripsis tumors (AID 1671456); conditions: UWB1.289 ovarian carcinoma cells, stronger effect = higher value;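 also: cells exposed to compound for four days; 0% = vehicle DMSO and 100% = killing by high DMSO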
[7] = growth inhibition, single agents and combos, LFS_MB_2R, cell-based, cisplatin combos, synergistic combos for chromothripsis tumors (AID 1671457); conditions: LFS_MB_2R medulloblastoma cells, stronger effect = higher value;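 also: cells exposed to compound for four days before readout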
[8] = UWB1.289_BRCA1 ovarian cancer growth, cell-based, BGB or cisplatin combinations (AID 1671459); conditions: UWB1.289 BRCA1 ovarian carcinoma, drug combinations, stronger effect = higher value
[9] = drug combination toxicity in non-malignant astrocytes – cell-based, BGB or cisplatin IC20 combos, cytotoxicity control for chromothriptic childhood tumor combination screen (AID 1671460); conditions: Human astrocytes, viability inhibition, drug combinations, at 0.5 µM, stronger effect = higher value;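 also: cells exposed to compounds for 96 hours before viability readout; 0% = vehicle and 100% = killing control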
[10] = tested on: Neuropilin-2 / VEGF-C interaction (human); assay: small molecules blocking Neuropilin-2/VEGF-C interaction – biochemical, microplate binding format, z-score (AID 743281; call rule not given here); conditions: microplate NRP2/VEGF-C binding assay; stronger effect = lower value
[11] = tested on: Aerobactin synthetase IucA (Klebsiella pneumoniae); assay: inhibition of K. pneumoniae IucA enzyme – biochemical, Tocris library, absorbance (AID 1345561; call rule not given here;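 also: 100% = enzyme without compound and 0% = no enzyme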); conditions: purified IucA enzyme assay, absorbance (OD) read-out; stronger effect = lower value;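 tested at 8 µM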
[12] = chitosan synthesis blockers in C. neoformans – flow cytometry, Cibacron Brilliant Red staining (AID 1347148; call rule not given here;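 also: compound exposure lasted three days at 37 degrees C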); conditions: Cryptococcus neoformans chitosan, stronger effect = lower value; at 99.1 µM unless noted
[13] = molecular target: ATP-dependent translocase ABCB1 (Homo sapiens) (UniProt P08183); assay: P-glycoprotein substrate transport blockade – cell-based (AID 377; in the data active = fluorescence slope change above about 50%); conditions: MDR1-expressing cells, fluorescent substrate accumulation slope; stronger effect = higher value; concentration not given here
ATP-dependent translocase ABCB1 (Homo sapiens), sequence (P08183 whole entry, looked up): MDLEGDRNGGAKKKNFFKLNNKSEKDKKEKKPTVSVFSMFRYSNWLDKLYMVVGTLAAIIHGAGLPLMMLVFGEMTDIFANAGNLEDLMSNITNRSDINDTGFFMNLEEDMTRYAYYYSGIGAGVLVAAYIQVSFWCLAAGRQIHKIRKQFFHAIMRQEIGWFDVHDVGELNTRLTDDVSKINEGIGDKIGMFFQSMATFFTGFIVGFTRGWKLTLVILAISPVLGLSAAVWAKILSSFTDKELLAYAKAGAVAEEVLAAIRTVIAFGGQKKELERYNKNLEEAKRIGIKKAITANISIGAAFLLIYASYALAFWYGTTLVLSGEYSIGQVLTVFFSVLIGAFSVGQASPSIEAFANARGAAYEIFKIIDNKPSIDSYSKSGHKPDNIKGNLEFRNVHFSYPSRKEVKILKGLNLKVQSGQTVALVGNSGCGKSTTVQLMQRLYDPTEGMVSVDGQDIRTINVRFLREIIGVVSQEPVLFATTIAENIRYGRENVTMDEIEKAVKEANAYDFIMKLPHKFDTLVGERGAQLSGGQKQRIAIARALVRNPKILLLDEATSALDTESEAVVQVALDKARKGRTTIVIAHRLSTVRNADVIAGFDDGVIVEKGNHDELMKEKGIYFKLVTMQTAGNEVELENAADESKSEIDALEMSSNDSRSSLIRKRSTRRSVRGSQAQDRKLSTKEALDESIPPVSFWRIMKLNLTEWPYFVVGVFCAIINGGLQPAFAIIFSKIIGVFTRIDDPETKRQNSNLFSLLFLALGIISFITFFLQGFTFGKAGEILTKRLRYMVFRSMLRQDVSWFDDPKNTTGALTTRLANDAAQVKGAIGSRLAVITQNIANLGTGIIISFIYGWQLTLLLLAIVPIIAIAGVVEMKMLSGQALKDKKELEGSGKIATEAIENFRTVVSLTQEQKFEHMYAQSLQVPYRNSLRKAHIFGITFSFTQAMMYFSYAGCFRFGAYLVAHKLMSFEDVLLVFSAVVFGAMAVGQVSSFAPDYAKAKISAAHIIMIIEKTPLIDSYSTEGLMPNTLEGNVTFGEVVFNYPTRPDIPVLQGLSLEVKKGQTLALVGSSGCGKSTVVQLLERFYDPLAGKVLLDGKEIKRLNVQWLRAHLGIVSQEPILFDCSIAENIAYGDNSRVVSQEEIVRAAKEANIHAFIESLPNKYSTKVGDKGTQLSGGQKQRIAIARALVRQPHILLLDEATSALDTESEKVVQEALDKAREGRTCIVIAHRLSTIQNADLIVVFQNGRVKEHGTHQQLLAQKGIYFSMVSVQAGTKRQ

[14] = compounds altering HSF1 focus formation in cells – imaging, Selleck Cancer Library (AID 1347162; in the data active = plate-normalised HSF1 focus index below about 0.46); conditions: human cells, HSF1 nuclear foci imaging, at 10 µM; SSMD: measured here: HSF1 foci SSMD mean; cell count: measured here: cell number; plate-normalised HSF1 focus index: stronger effect = lower value
[15] = measured here: combination with BGB IC40, at 0.05 µM
[16] = measured here: combination with cisplatin, at 0.5 µM
[17] = measured here: combination with cisplatin, at 5 µM
[18] = measured here: combination with BGB at IC20, at 0.5 µM
[19] = measured here: combination with cisplatin at IC20, at 0.5 µM
[20] = measured here: combo with BGB at IC20, at 0.5 µM
[21] = measured here: combo with cisplatin at IC20, at 0.5 µM
[22] = measured here: inhibition with BGB combination, at 0.05 µM
[23] = measured here: inhibition with cisplatin combination, at 0.05 µM
[24] = BGB combination, concentration series, at 5 µM
[25] = cisplatin combination, concentration series, at 5 µM
[26] = measured here: combo with BGB IC20
[27] = measured here: combo with cisplatin IC20

## Oc1c(Cl)cc(Cl)c2cccnc12
[1]
  parasite load remaining: -2.47% (inactive) and 0.685% (inactive)
  viability: 56.8% and 69.6%
[2]
  AC50: 26.4 µM (active)

## COc1c(N2CCNC(C)C2)c(F)cc2c(=O)c(C(=O)O)cn(C3CC3)c12 (configuration not stated)
[2]
  outcome: inactive
[3]; at 0.5 µM
  inhibition: -13.4% (inactive) and -12.7% (inactive)
[3]; [15]
  inhibition: -24.8% and -10.4%
[3]; [16]
  inhibition: -39.4% and -1.15%
[3]; [17]
  inhibition: -37.1% and -28.2%
[4]; at 0.5 µM
  inhibition: -43.6% (inactive) and -34.5% (inactive)
[4]; [18]
  inhibition: -42.5% and -87.3%
[4]; [19]
  inhibition: -71.8% and 0.194%
[5]; at 0.5 µM
  inhibition: -13.9% (inactive) and 3.18% (inactive)
[5]; [20]
  inhibition: -14.1% and 5.19%
[5]; [21]
  inhibition: -19.6% and 0.97%
[6]; at 0.5 µM
  inhibition: -2.27% (inactive) and 6.63% (inactive)
[6]; [22]
  inhibition: -7.46% and -0.326%
[6]; [23]
  inhibition: -30.7% and -0.886%
[7]; at 0.5 µM
  inhibition: -11.1% (inactive) and 6.57% (inactive)
[7]; [16]
  inhibition: -12.5% and 9.12%
[7]; [17]
  inhibition: -5.47% and -26.4%
[8]; [24]
  inhibition: -10.3% and 3.45%
[8]; at 0.5 µM
  inhibition: -4.22% (inactive) and 5.59% (inactive)
[8]; [25]
  inhibition: -1.48% and 7.21%
[9]
  inhibition: -3.01% (inactive) and 1.57% (inactive)
[9]; [26]
  inhibition: -5.37% and 4.53%
[9]; [27]
  inhibition: -9.08% and 0.874%

## O=C(C1CCCCC1)N1CC(=O)N2CCc3ccccc3C2C1 (configuration not stated)
[2]
  outcome: inactive

## O=c1[nH]cnc2[nH]ncc12
[1]
  parasite load remaining: 54% (inactive) and 101% (inactive) and 124% (inactive)
  viability: 90.8% and 70.7% and 94.2%
[2]
  outcome: inactive

## NS(=O)(=O)c1cc2c(cc1Cl)NCNS2(=O)=O
[2]
  outcome: inactive

## COCCOC(=O)C1=C(C)NC(C)=C(C(=O)OC(C)C)C1c1cccc([N+](=O)[O-])c1 (configuration not stated)
[10]
  z-score: -0.18 (inactive)
[11]
  remaining activity: 102% (inactive)
[12]
  fold fluorescence: 6.04 [at 119.5 µM] (inactive)

## N[C@@H]1CONC1=O
[10]
  z-score: -0.138 (inactive)
[2]
  outcome: inactive

## CCc1cc(C(N)=S)ccn1
[2]
  outcome: inactive

## OC(Cn1cncn1)(Cn1cncn1)c1ccc(F)cc1F
[2]
  outcome: inactive

## CC(C)Cc1ccc(C(C)C(=O)O)cc1 (configuration not stated)
[2]
  outcome: inactive

## CC1(C)O[C@@H]2[C@@H](CO[C@@]3(COS(N)(=O)=O)OC(C)(C)O[C@@H]23)O1
[1]
  parasite load remaining: 169% (inactive) and 59.3% (inactive) and 91.8% (inactive)
  viability: 90.1% and 108% and 69.4%
[10]
  z-score: -1.38 (inactive)
[11]
  remaining activity: 121% (inactive)

## CC1Cc2ccccc2N1NC(=O)c1ccc(Cl)c(S(N)(=O)=O)c1 (configuration not stated)
[2]
  outcome: inactive

## NNCCc1ccccc1
[13]
  fluorescence slope change: 67.1% (active)
[10]
  z-score: -0.0568 (inactive)
[2]
  AC50: 13.2 µM (active)

## O=C1c2c(O)ccc(O)c2C(=O)c2c(NCCNCCO)ccc(NCCNCCO)c21
[2]
  AC50: 6.62 µM (active)
[14]
  SSMD: -1.6
  cell count: 7320
  plate-normalised HSF1 focus index: 0.898 (inactive)
[3]; at 0.5 µM
  inhibition: -4.33% (inactive)
[3]; [15]
  inhibition: 1.71%
[3]; [16]
  inhibition: 72.8%
[3]; [17]
  inhibition: 94.2%
[4]; at 0.5 µM
  inhibition: 7.34% (inactive)
[4]; [18]
  inhibition: 20.4%
[4]; [19]
  inhibition: -13.9%
[5]; at 0.5 µM
  inhibition: 88% (active)
[5]; [20]
  inhibition: 86.5%
[5]; [21]
  inhibition: 84.8%
[6]; at 0.5 µM
  inhibition: 64.9% (inactive)
[6]; [22]
  inhibition: -29.8%
[6]; [23]
  inhibition: -25.8%
[7]; at 0.5 µM
  inhibition: -5.4% (inactive)
[7]; [16]
  inhibition: 20.8%
[7]; [17]
  inhibition: 92.5%
[8]; [24]
  inhibition: 105%
[8]; at 0.5 µM
  inhibition: 63.4% (inactive)
[8]; [25]
  inhibition: 104%
[9]
  inhibition: 68.8% (inactive)
[9]; [26]
  inhibition: 69.1%
[9]; [27]
  inhibition: 56.7%

## CC(C)C(=O)Nc1ccc([N+](=O)[O-])c(C(F)(F)F)c1
[13]
  fluorescence slope change: 60.9% (active)
[14]
  SSMD: 1.17
  cell count: 6660
  plate-normalised HSF1 focus index: 1.06 (inactive)

## COc1ccccc1OCCNCC(O)COc1cccc2[nH]c3ccccc3c12 (configuration not stated)
[1]
  parasite load remaining: 91.3% (inactive) and 56.7% (inactive) and 56.6% (inactive)
[10]
  z-score: 1.06 (inactive)
[11]
  remaining activity: 112% (inactive)

## NNC(=O)c1ccncc1
[13]
  fluorescence slope change: 55.1% (active)
[2]
  outcome: inactive
